A selection: hits, their analogues and other compounds. The true share with any hit is near 5.2%.
Sfp inh = Sfp phosphopantetheinyl transferase inhibition; Q9F4F7; Biochemical Sfp PPTase activity, qHTS; Potency, µM, for inactives: largest response in the series, negative = inhibition, hits mostly inhibitors; hit rate 3.5% among 310,000; AID 1490;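 note: the enzyme is Sfp with the accession as filed and its product quenches rhodamine fluorescence; potency is the fitted concentration of half-maximal effect; 0% = enzyme reaction without inhibitor and -100% = no enzyme wells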
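Step 1, compound plus 15 nM Sfp-PPTase, 15 min, room temperature. Step 2, add rhodamine-CoA (5 uM) and BHQ-2-YbbR (12.5 uM). Step 3, read 525/598 nm fluorescence at 0 and 30 min.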
Coupling enz = counter-screen for Giardia aldolase inhibitors: coupling enzyme system | activity change, negative = inhibition, % at 58.2 µM, hits read low | AID 2472 | hit rate 0.67% among 290,000 | coupling enzyme system counterscreen, AmpLite Red fluorescence; in the data active = activity change below about -30%
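Compounds tested against the coupling enzymes alone at 57.5 uM final; readout was AmpLite Red fluorescence (525/598 nm) after 20 min at RT.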
Tau fluor cs = counter-screen for tau fibril formation inhibitors; tau K18 P301L Alexa594 fluorescence, heparin fibrillization; Potency, µM (highest dose often 57.7 µM), inactives show at the top dose activity change, negative = decrease; hit rate 0.93% among 280,000; note: potency is the fitted concentration of half-maximal effect; nearly all actives have a fitted effect of over 55% in size
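Human K18 P301L tau (15 uM unlabeled plus 0.24 uM Alexa 594-labeled, final) in 100 mM sodium acetate pH 7 was mixed with compound and 20 uM heparin and incubated 6 hr at 37 C.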
Tau fibril FP = inhibitors of human tau fibril formation. K18 P301L tau heparin fibrillization, Alexa594 FP, 6 h. Potency, µM (top dose mostly 57.7 µM), inactives show at the top dose activity, negative = inhibition, most hits filed as inhibitors. hit rate 0.39% among 280,000. AID 1468. P10636; note: potency is the fitted concentration of half-maximal effect; nearly all actives have a fitted effect of over 55% in size
Target sequence (P10636 561-689 P618L limits assumed): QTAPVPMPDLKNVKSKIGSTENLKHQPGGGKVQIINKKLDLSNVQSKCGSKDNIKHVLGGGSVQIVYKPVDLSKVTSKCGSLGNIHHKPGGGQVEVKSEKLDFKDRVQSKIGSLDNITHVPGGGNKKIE
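FP of Alexa 594-tau after heparin (20 uM) induction. Substrate: human K18 P301L, 15 uM unlabeled, 0.24 uM labeled. Buffer 100 mM sodium acetate pH 7. 6 hr, 37 C.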
Tau fibril ThT = tau fibrillization inhibition (ThT binding). recombinant tau K18 P301L (four-repeat tau fragment), heparin-induced fibrillization, ThT fluorescence. Potency, µM (highest dose often 57.4 µM), for inactives: at the top dose activity, negative = inhibition, hits mostly inhibitors. hit rate 2.1% among 270,000; note: potency is the fitted concentration of half-maximal effect; nearly all actives have a fitted effect of over 55% in size
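K18 P301L tau (15 uM + 0.24 uM Alexa 594-tagged), heparin 20 uM, NaOAc pH 7, 6 h 37 C; ThT 30 uM, 1 h RT, ex 450/em 510 nm.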
Active calls of the source: *; [ ] = remark or other dose. Unless noted, calls come from the whole dose curve; as a rule, active = well fitted curve in the direction sought with a large enough effect; inconclusive = small, poorly fitted or top-dose-only effect, or another doubt; inactive = no such curve, though single readings can be large; an effect the other way counts as inactive or inconclusive. Unless noted, % is set by controls: 0 for no effect and ±100 for the full control effect.

What do the screens show for `CCCN=C(N)NCCC[C@H](N)C(=O)O`?
Sfp inh: -19%; Coupling enz: 5; Tau fluor cs: -5%; Tau fibril FP: -7%; Tau fibril ThT: -5%

What do the screens show for `COc1ccc(N2C(=O)C(Cl)=C(Nc3ccccc3OC)C2=O)cc1`?
Sfp inh: -9%; Coupling enz: 0; Tau fluor cs: inconclusive; Tau fibril FP: inconclusive; Tau fibril ThT: inconclusive

What do the screens show for `Cc1ccc(-n2c(N)c(C(=O)N3CCCCC3)sc2=S)cc1`?
Sfp inh: 45µM*; Coupling enz: 2; Tau fluor cs: -20%; Tau fibril FP: 9%; Tau fibril ThT: inconclusive

Results for O=C(O)c1cccc(NC(=S)NC(=O)c2ccc(-c3ccc(Cl)cc3)o2)c1 ?
Sfp inh: inconclusive; Coupling enz: 3; Tau fluor cs: -8%; Tau fibril FP: -3%; Tau fibril ThT: inconclusive

Results for COc1ccc(/C=C/C(=O)c2ccccc2)cc1COc1ccccc1F ?
Sfp inh: 89µM*; Coupling enz: -5; Tau fluor cs: -14%; Tau fibril FP: -2%; Tau fibril ThT: -10%

Results for CCn1c2ccccc2c2n[nH]c(=S)nc21 ?
Sfp inh: 50µM*; Coupling enz: 1

What do the screens show for `S=c1c2c(nc3nc[nH]n13)CCC2`?
Sfp inh: 14µM*; Coupling enz: -36*; Tau fluor cs: 1%; Tau fibril FP: -5%; Tau fibril ThT: -6%

What do the screens show for `COc1ccc(CNC(=O)c2cc3ccccc3oc2=O)cc1`?
Sfp inh: 9%; Coupling enz: 0

How did CC1(C)c2ccccc2-n2c1cc1oc(=O)cc(O)c1c2=O do in these assays?
Sfp inh: 89µM*; Coupling enz: -6; Tau fluor cs: 14%; Tau fibril FP: 2%

Results for C=CCSc1nc(-c2ccc3c(c2)OCO3)cc(C(F)(F)F)c1C#N ?
Sfp inh: 18µM*; Coupling enz: -2; Tau fluor cs: -19%; Tau fibril FP: -14%; Tau fibril ThT: -9%

How did Fc1ccc(CSc2nc3ccccc3[nH]2)c2ccccc12 do in these assays?
Sfp inh: 24%; Coupling enz: 0; Tau fluor cs: inconclusive; Tau fibril FP: 25µM*; Tau fibril ThT: -23%

Results for CC(C)CCCCCCNC(=S)Nc1ccc(S(=O)(=O)N2CCOCC2)cc1 ?
Sfp inh: 31%; Coupling enz: -6; Tau fluor cs: inconclusive; Tau fibril FP: 25µM*; Tau fibril ThT: 15%

How did O=C(C1=C(Nc2ccccc2)c2ccccc2S(=O)(=O)N1)c1ccccc1 do in these assays?
Sfp inh: 89µM*; Coupling enz: -17; Tau fluor cs: -15%; Tau fibril FP: inconclusive; Tau fibril ThT: inconclusive

Results for CCc1ccc(NC(=O)c2ccc3c(c2)nnn3CC)cc1 ?
Tau fluor cs: -11%; Tau fibril FP: -8%; Tau fibril ThT: inconclusive

Results for Cc1[nH]n(C2=NCCS2)c(=O)c1N=Nc1cccc(C(F)(F)F)c1 ?
Sfp inh: 12%; Coupling enz: 6; Tau fluor cs: -16%; Tau fibril FP: 5%; Tau fibril ThT: 13µM*

Results for CC(=O)c1cc(-c2ccccc2)n(CCC(=O)Nc2cc(C)cc(C)c2)c1C ?
Tau fluor cs: -24%; Tau fibril FP: -4%; Tau fibril ThT: -14%

How did CC(C)c1ccc(S(=O)(=O)/N=C2/C=CC(=O)c3ccccc32)cc1 do in these assays?
Sfp inh: inconclusive; Coupling enz: -53*; Tau fluor cs: inconclusive; Tau fibril FP: inconclusive; Tau fibril ThT: 28µM*

Results for CCOc1cc(/C=C2\C(=O)N(Cc3ccc(C)cc3)C(C)=C2C(=O)OC)ccc1O ?
Sfp inh: 18µM*; Coupling enz: -11; Tau fluor cs: inconclusive; Tau fibril FP: inconclusive; Tau fibril ThT: 25µM*

What do the screens show for `O=C(O)CCCN1C(=O)/C(=C\C(Cl)=C\c2ccccc2)SC1=S`?
Sfp inh: -28%; Coupling enz: 0

Results for CCOc1ccc(-n2c(N)c(C(=O)N3CCN(C)CC3)sc2=S)cc1 ?
Sfp inh: 14%; Coupling enz: -1; Tau fluor cs: 5%; Tau fibril FP: -1%; Tau fibril ThT: -1%

How did COc1cc(OC)c(NS(=O)(=O)c2cc(-c3cnc(C)o3)ccc2OC)cc1Cl do in these assays?
Tau fluor cs: -27%; Tau fibril FP: 1%; Tau fibril ThT: -17%

Source: PubChem (National Center for Advancing Translational Sciences (NCATS))
